Compound activity deposited in PubChem BioAssay by National Center for Advancing Translational Sciences (NCATS).
This excerpt belongs to a sample that is enriched for hits.
ERK EGF block: qHTS Assay for Inhibitors of the ERK Signaling Pathway using a Homogeneous Screening Assay; Stimulation with EGF | AID 1454, 2008 | HEK293-V1b, EGF-stimulated phospho-ERK AlphaScreen | Potency, µM (series often up to 11.5 µM), without a hit: top-dose activity change, negative = inhibition, most hits filed as inhibitors | 130,000 tested, 0.41% active;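 further: plate controls were stimulated vehicle wells for no effect and unstimulated vehicle basal for full effect; nearly all actives have a fitted effect of over 55% in size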
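Stably V1b-transfected HEK293 cells; 30 min compound, then EGF 25 nM final for 5 min at 37C; 10 min lysis; phospho-ERK by AlphaScreen after 5 hr beads at room temperature.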
NPSR antag: qHTS Assay for Antagonists of the Neuropeptide S Receptor: cAMP Signal Transduction; AID 1461, 2008; CHO-NPSR cells, cAMP TR-FRET, antagonist mode; Potency, µM (series often up to 38.3 µM), without a hit: at the highest dose activity change, negative = inhibition, most hits filed as inhibitors; 220,000 tested, 1% active; further: nearly all actives have a fitted effect of over 50% in size
Target sequence (Q6W5P4 whole entry, looked up): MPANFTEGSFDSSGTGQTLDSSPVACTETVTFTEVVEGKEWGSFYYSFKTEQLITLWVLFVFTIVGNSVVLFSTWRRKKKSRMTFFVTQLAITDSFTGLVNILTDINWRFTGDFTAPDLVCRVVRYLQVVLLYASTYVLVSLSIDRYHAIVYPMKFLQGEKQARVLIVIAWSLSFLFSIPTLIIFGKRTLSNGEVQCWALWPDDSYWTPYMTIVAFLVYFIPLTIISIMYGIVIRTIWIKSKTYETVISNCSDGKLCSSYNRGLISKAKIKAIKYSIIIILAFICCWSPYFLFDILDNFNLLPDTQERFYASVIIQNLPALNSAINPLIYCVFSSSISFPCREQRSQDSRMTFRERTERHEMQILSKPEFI
Active calls of the source: *; [ ] = remark or other dose. The call rests on the fitted dose curve; in most records, active means well fitted curve in the direction sought with a large enough effect; inconclusive means small, poorly fitted or top-dose-only effect, or another doubt; inactive means no such curve, though single readings can be large; an effect the other way counts as inactive or inconclusive. Unless noted, on the % scale 0 is the no-effect control and ±100 the full control effect; potency means the concentration at half of the fitted maximal effect.

Results for CCOC(=O)C1(Cc2cccc(OC)c2)CCN(Cc2cnc(C)s2)CC1 ?
ERK EGF block: -11%[57.5 µM]; NPSR antag: -7%

What do the screens show for `O=S(=O)(Nc1ncnc2sc3c(c12)CCC3)c1ccc2ccccc2c1`?
NPSR antag: -3%[46.1 µM]

Results for CN(C)c1ccc(N=Nc2ccccc2C(=O)OCC(=O)NCC2CCCCC2)cc1 ?
ERK EGF block: 13µM*; NPSR antag: -49%

What do the screens show for `CCOc1ccccc1/C=N/Nc1ccccc1[N+](=O)[O-]`?
NPSR antag: -6%[46.1 µM]

Results for Cn1c(/C=C/c2ccc([N+](=O)[O-])o2)nc2ccccc2c1=O ?
NPSR antag: 10µM*

Results for O=C(Nc1ccc(Cl)cc1)Nc1ccccc1Sc1ncc([N+](=O)[O-])s1 ?
ERK EGF block: -3%[57.5 µM]; NPSR antag: inconclusive

What do the screens show for `O=C(CCC(=O)N1CCN(S(=O)(=O)c2ccc3ccccc3c2)CC1)Nc1cc(Cl)cc(Cl)c1`?
ERK EGF block: -4%; NPSR antag: -19%

What do the screens show for `Cn1c(CNC(=O)c2ccco2)nnc1SCC(=O)Nc1c(F)cc(F)cc1Br`?
ERK EGF block: -2%; NPSR antag: 4%

How did O=C(/C=C/c1ccco1)NC(=S)Nc1cccc(-c2nc3ccccc3o2)c1 do in these assays?
NPSR antag: 1.6µM*

Results for O=C(COC(=O)c1cccs1)Nc1ccc(S(=O)(=O)N2CCOCC2)cc1 ?
ERK EGF block: 1%; NPSR antag: 8%

How did Cc1oc(=O)c(NC(=O)c2ccccc2)cc1C(N)=O do in these assays?
ERK EGF block: -6%; NPSR antag: 2%

How did CC(C)OC(=O)c1c2nc3ccccc3nc2n2c1[nH]c(=O)c1ccccc12 do in these assays?
NPSR antag: 10µM*

Results for CC1(C)O[C@@H]2C[C@H]3[C@@H]4CCC5=CC(=O)C=C[C@]5(C)[C@@]4(F)[C@@H](O)C[C@]3(C)[C@]2(C(=O)CO)O1 ?
ERK EGF block: 2%[57.5 µM]; NPSR antag: -13%

Results for CCOC(=O)C1=C(C)n2c(s/c(=C/c3cccc([N+](=O)[O-])c3)c2=O)=NC1c1ccc(O)c(OC)c1 (stereo not drawn) ?
NPSR antag: 7.9µM*

How did Cc1ccc(Sc2ccc(CN3CCCCC3)cc2[N+](=O)[O-])cc1 do in these assays?
ERK EGF block: 10µM*; NPSR antag: inconclusive

How did N#Cc1c(SCC(=O)Nc2nccs2)nc2c(c1-c1ccco1)CCCC2 do in these assays?
NPSR antag: -15%[46.1 µM]

Results for CCc1ccc(N=c2c([N+](=O)[O-])nn(-c3ccc4c(c3)OCCO4)n2O)cc1 ?
ERK EGF block: 28µM*; NPSR antag: 15%

How did CN=c1scc(-c2ccc(OC)cc2)n1/N=C(\C)c1cccnc1 do in these assays?
ERK EGF block: 22µM*; NPSR antag: -16%

How did O=C(N/N=C\c1cn(-c2ccccc2)nc1-c1ccccc1)c1ccc(Br)o1 do in these assays?
NPSR antag: -29%[46.1 µM]

What do the screens show for `COc1ccccc1-c1cc(C(F)(F)F)nc(N2CCCC2)n1`?
NPSR antag: -17%[46.1 µM]

What do the screens show for `Cc1ccc(NC(=O)C(C)N2CCCC2)cc1Cl` (stereo not drawn)?
ERK EGF block: -1%; NPSR antag: 9%

Results for COc1cc2ncnc(NCc3ccc(C)cc3)c2cc1OC ?
NPSR antag: -24%[46.1 µM]

What do the screens show for `CC1(C)C2CC=C(/C=N/NC(=S)Nc3cccnc3)C1C2` (stereo not drawn)?
ERK EGF block: 7%; NPSR antag: -51%

Results for Cc1ccc(N/C(N)=N/c2nc(C)cc(C)n2)cc1 ?
ERK EGF block: 3%; NPSR antag: 2%

How did Cc1ccc(C(=O)OCCn2cc(C#N)c(=O)[nH]c2=O)cc1 do in these assays?
ERK EGF block: 8%; NPSR antag: -15%

Results for O=C(Nc1ccccc1Br)C1CC(=O)N(c2ccc3c4c(cccc24)CC3)C1 (stereo not drawn) ?
ERK EGF block: 3%; NPSR antag: -22%

Results for Cc1cc(C)c(C)c(N=Nc2nc3ccccc3n2C)c1C ?
ERK EGF block: 14µM*; NPSR antag: inconclusive

What do the screens show for `O=C(CN(C(=O)c1ccccc1Cl)N1C(=O)CCCC1=O)c1ccc(Cl)cc1`?
ERK EGF block: 4%; NPSR antag: -6%

How did CCOC(=O)CCC(NC(=O)CCCCCCCC(=O)NC(CCC(=O)OCC)C(=O)OCC)C(=O)OCC (stereo not drawn) do in these assays?
ERK EGF block: -5%; NPSR antag: 19%

What do the screens show for `Cc1ccc(C(=O)NNc2c3ccccc3nc3ccccc23)cc1`?
ERK EGF block: inconclusive; NPSR antag: -49%

Results for CN(C)CCCNc1oc(/C=C/c2ccccc2)nc1C#N ?
ERK EGF block: 6%[57.5 µM]; NPSR antag: -42%

Results for COC(=O)c1cc(Br)c(N)cc1OC ?
ERK EGF block: 5%; NPSR antag: 20%

How did c1ccc(CN2CCN(c3nc(NCc4ccco4)c4ccccc4n3)CC2)cc1 do in these assays?
NPSR antag: 10µM*

What do the screens show for `CCCN=C(N)NCCC[C@H](N)C(=O)O`?
ERK EGF block: -8%

How did N#Cc1c(-c2ccccc2)nc(SCC(=O)Nc2ccccc2)[nH]c1=O do in these assays?
ERK EGF block: -6%; NPSR antag: -32%

What do the screens show for `Fc1cccc(CN2CCN(c3nc4nonc4nc3NC3CC3)CC2)c1`?
ERK EGF block: -6%; NPSR antag: 8%

Results for O=[N+]([O-])c1c(N2CCN(CCO)CC2)nc2ccccn12 ?
ERK EGF block: 8%[57.5 µM]; NPSR antag: -20%

What do the screens show for `C/C(=N/n1cnnc1)c1cccnc1`?
NPSR antag: 9%[46.1 µM]

What do the screens show for `Cc1[nH]c2ccccc2c1N=Nc1ccccc1C(=O)O`?
ERK EGF block: 15%; NPSR antag: -1%

What do the screens show for `COc1ccc(CCC(=O)Nc2cc(S(C)(=O)=O)ccc2Cl)cc1`?
ERK EGF block: 2%; NPSR antag: -5%

What do the screens show for `CN(C)S(=O)(=O)c1ccc(-c2csc(N/N=C/c3ccco3)n2)cc1`?
ERK EGF block: 20µM*; NPSR antag: -9%

How did O=C(N/N=C/C1CC2C=CC1C2)c1ccccc1O (stereo not drawn) do in these assays?
ERK EGF block: 4%[57.5 µM]; NPSR antag: 12%

How did COc1ccc(C2=NOC(C(=O)N(C)Cc3ccccc3)C2)cc1 (stereo not drawn) do in these assays?
ERK EGF block: 1%; NPSR antag: 1%

What do the screens show for `O=C1C=CC(=O)C(C2=C3C(=O)N(CCc4ccccc4)CC(=O)N3CCC2)=C1`?
ERK EGF block: inconclusive; NPSR antag: 10µM*

What do the screens show for `COc1ccc(NS(=O)(=O)c2ccc(N3CCCC3)c(NC(=S)Nc3cccc(S(=O)(=O)N(C)C)c3)c2)cc1`?
ERK EGF block: 3%; NPSR antag: 4%

Results for CN1CCN(c2nc(-c3ccco3)cc(C(F)(F)F)n2)CC1 ?
NPSR antag: 4%[46.1 µM]

How did COc1ccc(N)c2c1C(=O)c1ccccc1C2=O do in these assays?
ERK EGF block: 20µM*; NPSR antag: 13µM*

What do the screens show for `OC(CNCCCCNCC(O)C(F)(F)F)C(F)(F)F` (stereo not drawn)?
ERK EGF block: -1%; NPSR antag: 20%

What do the screens show for `COc1cccc(C2C(C(=O)c3cc4cccc(OC)c4o3)=C(O)C(=O)N2c2cc(C)on2)c1OC` (stereo not drawn)?
NPSR antag: 6.3µM*

How did Cc1cnc(NC(=O)c2cc3ccccc3o2)s1 do in these assays?
ERK EGF block: inconclusive; NPSR antag: -35%
